Results from PubChem BioAssay (NCI).
“And” between values parts separate entries of the source, which are not always exact repeats. Equal values may be shown once. Compounds without any hit were thinned out: in the full panel of roughly 83,000, 20% have a hit.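 Cell lines were cultured in 96-well plates, exposed to a single compound concentration, and assessed for percent growth 48 hours later.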 Values without a mark were called inactive. The source made the active and inactive calls. How the source made its calls: active means growth percent below 10; inactive means the rest.

test system: HL-60(TB) leukemia; experiment: NCI-60 one-dose screen, 48 h (100 = growth as untreated, 0 = no growth, -100 = all killed); conditions: 10 µM unless noted

| SMILES | growth |
| --- | --- |
| CC(=O)Nc1ccc(O)cc1 | 88.3% and 74.2% |
| CNCCNc1nc2ccccc2c2c(=O)c3cc(F)ccc3oc12 | 95.4% |
| NC(Cc1ccc(O)cc1)C(=O)N/N=C/c1ccccc1O (stereo not given) | 93.7% |
| COC(=O)/C=C1/SC(=Nc2cccc(OC)c2)N(CCc2c[nH]c3ccc(O)cc23)C1=O | 59.8% |
| COc1ccc(-c2cn(-c3cccc(C(=O)/C=C/c4ccc(O)c(OC)c4)c3)c(=O)[nH]2)cc1 | -2.62% (active) |
| CC(C)CC1NC(=O)C(CC(C)C)N(CO)C1=O (stereo not given) | 106% |
| c1ccc2c(c1)CCN(NCCN1CCCC1)C2 | 96.9% |
| O=C1C2C3C=CC(O3)C2C(=O)N1Nc1ccccc1 (stereo not given) | 102% |
| CCN(CC)CC(O)CNc1c2ccc([N+](=O)[O-])cc2nc2cc(OC)c(OC)cc12 (stereo not given) | -17.5% (active) |
| CN1CCN(C(=O)[C@]23CCC(C)(C)C[C@@H]2C2=CC[C@@H]4[C@@]5(C)Cc6c([nH]c7ccccc67)C(C)(C)[C@@H]5CC[C@@]4(C)[C@]2(C)CC3)CC1 | 76.7% |
| Cc1ccc(C(O)C2=CC(=O)c3ccccc3C2=O)cc1 (stereo not given) | 92.1% |
| Cc1cc(OI)c(C(C)C)cc1-c1cc(C(C)C)c(OI)cc1C | 106% |
| O=S(=O)(NCCCNc1cc(-c2c(-c3cccc(O)c3)nc3sccn23)ccn1)c1cccc(Cl)c1 | 17.7% |
| COc1cc(/C=C/C(=O)c2cccc(Nc3nc(Nc4ccccc4)nc(Nc4ccccc4)n3)c2)cc(OC)c1OC | 9.01% (active) |
| CN(C)CCCn1c(=O)c2ccccc2c2ccccc21 | 63.4% |
| CCC1=C[C@]2(C3CC(=O)N(c4ccccc4)C3=O)CC(C(C)(C)C)C[C@@H]2[C@@H]2C(=O)N(c3ccccc3)C(=O)[C@H]12 (stereo not given in full) | 84.1% |
| COc1cc2c(O)n(CCCn3ccnc3)c3c4cnc5cccc(c(=O)c3c2cc1OC)c54 | 6.68% (active) |
| Cc1cc(Br)nnc1Br | 84.3% |
| Nc1nc(N)c2[nH]cnc2n1 | 87.5% |
| COCCOC(=O)NC(=O)Nc1ccc(/C(=N/O)c2ccc(Cl)cc2)cc1 | -20.4% (active) |

| SMILES | growth |
| --- | --- |
| Cc1ccc2c(c1)sc(-c1ccc(N(C)C)cc1)[n+]2C | -45.4% (active) |
| O=C1CCC(N2C(=O)c3cccc(NCCOCCOCCNC(=O)c4cc5c(o4)C(=O)c4ccccc4C5=O)c3C2=O)C(=O)N1 (stereo not given) | -9.95% (active) |
| O=C(Nc1cccc(-c2cccc(F)c2)c1)C1CCN(Cc2cccc3cccnc23)CC1 | 28% |
| C=Cc1cc[n+](CCCCCCCCCCCC)cc1 | 80% |
| COc1ccc(/C(=N/O)c2cc(F)c(F)c(OC)c2F)cc1O | -5.23% (active) |
| COc1ccc(C(=O)C2C(c3ccc(OC)cc3)CN(C)C23C(=O)Nc2ccccc23)cc1 (stereo not given) | 99.1% |
| COc1ccc(-c2n[nH]nc2-c2csc3ccccc23)cc1OC | 10.1% |
| Clc1cc(Cl)cc(-c2ccc(-c3ccc(/C=N/NC4=NCCN4)cc3)s2)c1 | 19.6% |
| Cc1c2c(cc3c1[nH]c1ccccc13)C=NCC2 | 93.3% |
| COc1ccc(-c2noc(N)c2-c2cc(OC)c3c(c2)OCO3)cc1 | -29.4% (active) |
| O=C1NCC(Nc2ccc(Br)cc2Cl)C(=O)N1 (stereo not given) | 108% |
| O=C1c2c(c3c4ccc(Br)cc4oc3c3[nH]c4ccccc4c23)C(=O)N1O | 25% |
| CN(C)CCNC(=O)c1cccc(-c2cnc3ccc(-c4ccc5c(c4)OCO5)nn23)c1 | 64.1% |
| N=C(N)c1ccc(-c2ccc(-c3cncc4ccccc34)s2)cc1F | -45.5% (active) |
| O=C(CCl)N(O)c1ccc(/C=C/c2ccccc2)cc1 | 69.4% and 51% |
| CCn1c(=S)sc2c(Nc3ccc(F)cc3)nc(-c3cccnc3)nc21 | 81.7% |
| O=[N+]([O-])c1cccc(/C=C/c2ccc3ccccc3n2)c1 | 90.8% |
| CC(=O)Oc1ccc(C2(c3ccc(OC(C)=O)cc3)C(=O)Nc3ccccc32)cc1 | 75.5% and 119% |
| CC(O)c1cnc(/C=C2\SC(=S)N(Cc3ccccc3)C2=O)s1 (stereo not given) | 20.4% |
| COC(=O)[C@H](Cc1cnc[nH]1)NC(=O)[C@@H](NC(=O)Nc1cc(C(F)(F)F)cc(C(F)(F)F)c1)C(C)C | -62.5% [100 µM] (active) |
